Measured values taken from PubChem BioAssay (EPA / NIEHS).
Results filed as inconclusive are left out. Activity calls are given as the source filed them. Rule for the calls, unless noted: active = hit-call score of the fitted dose curve at least 0.9, where 1 is the maximum; inconclusive = response in the unintended direction; inactive = score below 0.9.

Legend:
[1] = ATG_TCF_b_cat_CIS: Attagene CIS-FACTORIAL HepG2 Assay for human T-Cell-Factor with beta-catenin (TCF/b-cat) (AID 2282965; active = hit-call score of the fitted dose curve at least 0.9, where 1 is the maximum; inactive = score below 0.9); settings: HepG2 TCF/beta-catenin cis-reporter transcription, actives raise or lower the signal
Method in brief: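 HepG2 cells transiently transfected with cis-promoter-driven multiplexed reporter units; reporter mRNA measured 24 h after dosing by RT-PCR, FAM labelling, HpaI digestion and capillary electrophoresis. Bidirectional fitting relative to DMSO baseline.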

[2] = ATG_TAL_CIS: Attagene CIS-FACTORIAL HepG2 Assay for human TAL Basal Promoter (AID 2282966; active = hit-call score of the fitted dose curve at least 0.9, where 1 is the maximum; inactive = score below 0.9;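 note: background control endpoint measuring basal TAL promoter reporter mRNA not a specific factor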); settings: HepG2 Attagene cis-factorial TAL promoter reporter; actives raise or lower the signal
Method in brief: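 Steps: transfect HepG2 with multiple reporter transcription units; dose 24 h; isolate RNA, reverse-transcribe, PCR-amplify, label with 6-FAM, digest with HpaI; resolve by capillary electrophoresis. Bidirectional fitting against DMSO baseline.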

[3] = ATG_TGFb_CIS: Attagene CIS-FACTORIAL HepG2 Assay for human Transforming Growth Factor (TGF) (AID 2282967; active = hit-call score of the fitted dose curve at least 0.9, where 1 is the maximum; inactive = score below 0.9); settings: HepG2 Attagene CIS TGFb reporter, mRNA transcription; actives raise or lower the signal
Method in brief: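 Readout: fluorescently labeled reporter cDNA fragments resolved by capillary electrophoresis after RT-PCR. Transfected HepG2 cells dosed for 24 h; endogenous TF activity at TGFB1-linked cis element; gain or loss fitted relative to DMSO.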

[4] = ATG_VDRE_CIS: Attagene CIS-FACTORIAL HepG2 Assay for human Vitamin D Receptor Element (VDRE) (AID 2282968; active = hit-call score of the fitted dose curve at least 0.9, where 1 is the maximum; inactive = score below 0.9); settings: HepG2 VDRE cis-reporter transcription, actives raise or lower the signal
Method in brief: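 Cell-based multiplexed reporter format in human liver HepG2 cells, 24 h post-dose. Fluorescence from capillary electrophoresis of reporter cDNA gives the signal, with DMSO as negative control and baseline.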

[5] = molecular target: Steroid hormone receptor ERR1 (Homo sapiens) (UniProt P11474); assay: ATG_ERRa_TRANS: Attagene TRANS-FACTORIAL HepG2 Assay for human Estrogen-Related Receptor alpha (ERRa) (AID 2282971); settings: HepG2 Attagene TRANS reporter, ERRa transactivation
Steroid hormone receptor ERR1 (Homo sapiens), sequence (P11474 whole entry, looked up, the tested form may be a part): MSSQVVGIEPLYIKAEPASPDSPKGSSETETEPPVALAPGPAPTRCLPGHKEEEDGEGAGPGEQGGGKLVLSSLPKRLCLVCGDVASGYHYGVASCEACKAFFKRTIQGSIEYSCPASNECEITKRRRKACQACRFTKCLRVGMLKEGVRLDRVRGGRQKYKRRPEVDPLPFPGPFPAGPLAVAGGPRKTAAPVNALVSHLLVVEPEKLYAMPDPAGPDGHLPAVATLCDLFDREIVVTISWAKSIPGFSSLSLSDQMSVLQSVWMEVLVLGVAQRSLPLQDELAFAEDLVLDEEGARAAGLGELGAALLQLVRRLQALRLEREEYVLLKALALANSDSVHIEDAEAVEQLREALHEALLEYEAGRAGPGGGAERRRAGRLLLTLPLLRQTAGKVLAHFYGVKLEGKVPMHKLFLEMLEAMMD
Method in brief: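 Signal gain relative to DMSO for an ERRa-Gal4 chimeric receptor, read as reporter mRNA by RT-PCR/capillary electrophoresis. Human HepG2 liver cells, transient multiplex reporter transfection, 24 h chemical exposure.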

[6] = molecular target: X-box-binding protein 1 (Homo sapiens) (UniProt P17861); assay: ATG_Xbp1_CIS: Attagene CIS-FACTORIAL HepG2 Assay for human X-box Binding Protein 1 (XBP1) (AID 2282972; active = hit-call score of the fitted dose curve at least 0.9, where 1 is the maximum; inactive = score below 0.9); settings: HepG2 XBP1 cis-element reporter, Attagene multiplex; actives raise or lower the signal
X-box-binding protein 1 (Homo sapiens), sequence (P17861 whole entry, looked up): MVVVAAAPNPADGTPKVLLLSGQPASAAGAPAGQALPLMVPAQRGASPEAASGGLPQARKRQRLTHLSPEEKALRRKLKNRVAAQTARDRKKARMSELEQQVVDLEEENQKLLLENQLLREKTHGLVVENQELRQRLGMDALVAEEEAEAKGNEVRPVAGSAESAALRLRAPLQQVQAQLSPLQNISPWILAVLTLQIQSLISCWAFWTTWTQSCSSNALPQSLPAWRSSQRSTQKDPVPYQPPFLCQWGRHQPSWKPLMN
Method in brief: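 After a 24-hour chemical exposure of HepG2 cells carrying cis-regulated reporters, reporter mRNA levels are assessed. Quantification uses RT-PCR, 6-FAM labelling and capillary electrophoresis. Gain- or loss-of-signal is fitted against DMSO.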

[7] = ATG_M_19_TRANS: Attagene TRANS-FACTORIAL HepG2 Assay for M19 Transcription Factor (Internal Marker) (AID 2282974); settings: HepG2 Attagene TRANS-FACTORIAL M19 internal marker reporter
Method in brief: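 Fluorescence of 6-FAM-labelled reporter cDNA fragments, separated by capillary electrophoresis, served as the readout. These derived from HepG2 cells carrying transfected GAL4-UAS reporter units after 24 h dosing, with DMSO as negative control.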

[8] = molecular target: Glucocorticoid receptor (Homo sapiens) (UniProt P04150); assay: ATG_GR_TRANS: Attagene TRANS-FACTORIAL HepG2 Assay for human Glucocorticoid Receptor (GR) (AID 2282978); settings: HepG2 Attagene TRANS GR reporter, mRNA transcription;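 note: activators score as hits since higher reporter transcript over DMSO is fitted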
Glucocorticoid receptor (Homo sapiens), sequence (P04150 whole entry, looked up, the tested form may be a part): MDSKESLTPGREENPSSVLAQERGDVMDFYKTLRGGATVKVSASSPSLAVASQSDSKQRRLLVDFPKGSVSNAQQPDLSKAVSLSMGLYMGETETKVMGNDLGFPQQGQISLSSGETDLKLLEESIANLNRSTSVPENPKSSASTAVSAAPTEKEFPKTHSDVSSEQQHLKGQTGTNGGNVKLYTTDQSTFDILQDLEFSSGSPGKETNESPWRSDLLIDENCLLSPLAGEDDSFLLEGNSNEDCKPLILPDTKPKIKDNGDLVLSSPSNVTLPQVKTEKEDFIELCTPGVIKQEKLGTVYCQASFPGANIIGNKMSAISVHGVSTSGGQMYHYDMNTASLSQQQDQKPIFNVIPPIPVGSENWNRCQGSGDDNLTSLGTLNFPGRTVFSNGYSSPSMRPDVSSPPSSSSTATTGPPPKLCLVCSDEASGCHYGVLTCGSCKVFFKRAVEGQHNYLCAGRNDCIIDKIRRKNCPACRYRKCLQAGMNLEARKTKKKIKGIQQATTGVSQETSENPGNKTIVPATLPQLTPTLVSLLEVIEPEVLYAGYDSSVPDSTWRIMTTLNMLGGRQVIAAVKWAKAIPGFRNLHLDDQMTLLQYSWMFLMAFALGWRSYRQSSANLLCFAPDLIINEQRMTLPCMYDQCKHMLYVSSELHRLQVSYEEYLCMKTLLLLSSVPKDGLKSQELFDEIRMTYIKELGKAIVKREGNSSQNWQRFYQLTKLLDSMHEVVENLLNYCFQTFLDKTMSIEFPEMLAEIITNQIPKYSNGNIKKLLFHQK
Method in brief: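 Fluorescent capillary-electrophoresis quantitation of reporter mRNA is the readout, taken 24 h after dosing human HepG2 cells carrying transiently transfected GAL4-UAS reporter units activated by chimeric NR-GAL4 fusions; activity scored as induction over DMSO.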

[9] = molecular target: Bile acid receptor (Homo sapiens) (UniProt Q96RI1); assay: ATG_FXR_TRANS: Attagene TRANS-FACTORIAL HepG2 Assay for Farnesoid X Receptor (FXR) (AID 2282979); settings: HepG2 Attagene TRANS FXR-GAL4 reporter transcription;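 note: hits raise reporter mRNA above DMSO so AC50 marks FXR activation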
Bile acid receptor (Homo sapiens), sequence (Q96RI1 whole entry, looked up, the tested form may be a part): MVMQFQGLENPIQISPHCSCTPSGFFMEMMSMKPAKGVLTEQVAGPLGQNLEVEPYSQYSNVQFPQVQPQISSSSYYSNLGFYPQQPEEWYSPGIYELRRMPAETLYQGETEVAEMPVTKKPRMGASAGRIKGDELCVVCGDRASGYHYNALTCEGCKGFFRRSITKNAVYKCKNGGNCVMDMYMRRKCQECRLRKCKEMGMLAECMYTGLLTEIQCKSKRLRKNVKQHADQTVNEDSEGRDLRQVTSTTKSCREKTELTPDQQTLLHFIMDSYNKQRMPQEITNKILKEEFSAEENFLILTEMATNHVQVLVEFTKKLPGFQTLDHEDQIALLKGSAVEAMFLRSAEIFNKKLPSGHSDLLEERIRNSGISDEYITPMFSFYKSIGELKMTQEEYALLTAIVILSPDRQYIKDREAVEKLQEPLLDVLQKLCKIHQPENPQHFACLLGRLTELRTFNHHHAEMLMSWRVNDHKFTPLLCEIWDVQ
Method in brief: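 After 24 h chemical treatment of transfected HepG2 cells, GAL4-UAS reporter transcripts driven by an exogenous FXR-GAL4 fusion were measured by RT-PCR and capillary electrophoresis. Increases over DMSO were fitted.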

[10] = ATG_M_06_TRANS: Attagene TRANS-FACTORIAL HepG2 Assay for M06 Transcription Factor (Internal Marker) (AID 2282983); settings: HepG2 Attagene TRANS M06 internal marker reporter
Method in brief: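 Internal-marker background readout from a multiplexed TRANS reporter system in HepG2; 24 h dosing; mRNA induction quantified by RT-PCR plus capillary electrophoresis fluorescence; DMSO as negative control and baseline.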

[11] = molecular target: Transcriptional activator Myb (Homo sapiens) (UniProt P10242); assay: ATG_Myb_CIS: Attagene CIS-FACTORIAL HepG2 Assay for human Myeloblastosis (Myb) Proto-Oncogene Transcription Factor (AID 2282986; active = hit-call score of the fitted dose curve at least 0.9, where 1 is the maximum; inactive = score below 0.9); settings: HepG2 Attagene CIS-FACTORIAL Myb reporter transcription; actives raise or lower the signal
Transcriptional activator Myb (Homo sapiens), sequence (P10242 whole entry, looked up): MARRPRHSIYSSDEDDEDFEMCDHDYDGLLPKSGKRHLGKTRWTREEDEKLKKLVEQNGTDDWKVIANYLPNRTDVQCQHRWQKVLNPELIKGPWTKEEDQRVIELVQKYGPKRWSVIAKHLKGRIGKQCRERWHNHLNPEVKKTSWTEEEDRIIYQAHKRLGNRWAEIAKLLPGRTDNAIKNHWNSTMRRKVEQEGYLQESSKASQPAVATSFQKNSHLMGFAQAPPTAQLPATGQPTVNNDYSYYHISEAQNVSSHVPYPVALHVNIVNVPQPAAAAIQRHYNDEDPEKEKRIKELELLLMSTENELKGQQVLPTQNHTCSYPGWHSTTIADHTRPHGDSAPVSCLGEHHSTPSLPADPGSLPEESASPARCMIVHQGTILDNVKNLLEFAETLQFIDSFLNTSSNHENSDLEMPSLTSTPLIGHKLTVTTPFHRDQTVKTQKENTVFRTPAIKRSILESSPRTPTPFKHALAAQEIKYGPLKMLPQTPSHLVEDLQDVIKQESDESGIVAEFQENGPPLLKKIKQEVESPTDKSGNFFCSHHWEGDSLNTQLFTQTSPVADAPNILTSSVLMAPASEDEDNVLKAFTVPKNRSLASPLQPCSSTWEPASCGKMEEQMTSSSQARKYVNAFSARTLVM
Method in brief: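 Reporter transcript levels, quantified by fluorescent RT-PCR and capillary electrophoresis, serve as the read-out. Transfected HepG2 cells carrying cis-promoter reporter units are dosed for 24 hours, and curves are fitted bidirectionally against DMSO controls.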

[12] = ATG_GAL4_TRANS: Attagene TRANS-FACTORIAL HepG2 Assay for GAL4 (Internal Marker) (AID 2282976); settings: HepG2 Attagene TRANS GAL4 internal marker reporter
Method in brief: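 Liver HepG2 line bearing multiplexed GAL4-UAS reporter constructs; 24 h chemical treatment. Transcripts were quantified as fluorescent fragments on capillary electrophoresis after RT-PCR and HpaI cut, with activity fitted upward from DMSO.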

[13] = molecular target: Estrogen-related receptor gamma (Homo sapiens) (UniProt P62508); assay: ATG_ERRg_TRANS: Attagene TRANS-FACTORIAL HepG2 Assay for human Estrogen-Related Receptor gamma (ERRg) (AID 2282977); settings: HepG2 Attagene TRANS reporter, ERRg transactivation;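 note: hits increase reporter signal over DMSO so potencies reflect activators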
Method in brief: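 Transient HepG2 transfectants, 24 h compound exposure, GAL4-UAS reporter mRNA by RT-PCR/6-FAM labelling/capillary electrophoresis; positive direction vs DMSO.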

[14] = ATG_M_32_TRANS: Attagene TRANS-FACTORIAL HepG2 Assay for M32 Transcription Factor (Internal Marker) (AID 2282984); settings: HepG2 Attagene TRANS M32 internal marker reporter
Method in brief: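 Capillary electrophoresis of 6-FAM-labelled reporter fragments gives the signal; data fitted for gain over DMSO negative control. Source: HepG2 cells bearing transient multiple reporter transcription units, 24 h exposure.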

[15] = molecular target: Hepatocyte nuclear factor 4-alpha (Homo sapiens) (UniProt P41235); assay: ATG_HNF4a_TRANS: Attagene TRANS-FACTORIAL HepG2 Assay for human Hepatocyte Nuclear Factor 4 alpha (HNF4a) (AID 2282982); settings: HepG2 HNF4a transactivation reporter, mRNA readout
Method in brief: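 Gain-of-signal mRNA induction, relative to DMSO vehicle, was read after 24 h compound treatment of HepG2 cells bearing transfected GAL4-UAS reporters. Detection used RT-PCR, 6-FAM primer extension and capillary electrophoresis.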

[16] = molecular target: Estrogen receptor (Homo sapiens) (UniProt P03372); assay: ATG_ERa_TRANS: Attagene TRANS-FACTORIAL HepG2 Assay for human Estrogen Receptor alpha (ERa) (AID 2282970); settings: HepG2 Attagene TRANS ERa GAL4 reporter, mRNA
Estrogen receptor (Homo sapiens), sequence (P03372 whole entry, looked up, the tested form may be a part): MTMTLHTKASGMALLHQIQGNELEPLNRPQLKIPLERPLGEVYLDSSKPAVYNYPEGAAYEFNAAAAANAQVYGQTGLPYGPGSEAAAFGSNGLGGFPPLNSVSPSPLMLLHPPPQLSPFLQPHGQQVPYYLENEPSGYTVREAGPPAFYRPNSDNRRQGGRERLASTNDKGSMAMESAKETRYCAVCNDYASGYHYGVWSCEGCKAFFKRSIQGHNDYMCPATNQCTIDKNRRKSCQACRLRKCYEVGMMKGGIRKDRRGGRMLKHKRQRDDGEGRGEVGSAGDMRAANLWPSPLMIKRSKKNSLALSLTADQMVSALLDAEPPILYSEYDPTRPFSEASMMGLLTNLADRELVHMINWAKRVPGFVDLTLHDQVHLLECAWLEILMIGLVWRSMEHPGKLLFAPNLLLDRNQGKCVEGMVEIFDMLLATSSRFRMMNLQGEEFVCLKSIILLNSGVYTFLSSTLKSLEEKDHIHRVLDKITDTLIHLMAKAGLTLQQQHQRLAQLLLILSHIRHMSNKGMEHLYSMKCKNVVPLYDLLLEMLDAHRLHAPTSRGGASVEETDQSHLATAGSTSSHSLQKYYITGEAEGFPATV
Method in brief: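 Multiplexed cell-based reporter format in HepG2: chimeric ERa-Gal4 protein drives GAL4-UAS reporter transcription. Fluorescent reporter mRNA quantified by capillary electrophoresis 24 hours after dosing; endpoint fitted as signal gain against DMSO.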

[17] = molecular target: Nuclear receptor subfamily 4 group A member 2 (Homo sapiens) (UniProt P43354); assay: ATG_NURR1_TRANS: Attagene TRANS-FACTORIAL HepG2 Assay for human Nuclear Receptor Related Protein 1 (NURR1) (AID 2282985); settings: HepG2 Attagene TRANS reporter, mRNA readout
Nuclear receptor subfamily 4 group A member 2 (Homo sapiens), sequence (P43354 whole entry, looked up): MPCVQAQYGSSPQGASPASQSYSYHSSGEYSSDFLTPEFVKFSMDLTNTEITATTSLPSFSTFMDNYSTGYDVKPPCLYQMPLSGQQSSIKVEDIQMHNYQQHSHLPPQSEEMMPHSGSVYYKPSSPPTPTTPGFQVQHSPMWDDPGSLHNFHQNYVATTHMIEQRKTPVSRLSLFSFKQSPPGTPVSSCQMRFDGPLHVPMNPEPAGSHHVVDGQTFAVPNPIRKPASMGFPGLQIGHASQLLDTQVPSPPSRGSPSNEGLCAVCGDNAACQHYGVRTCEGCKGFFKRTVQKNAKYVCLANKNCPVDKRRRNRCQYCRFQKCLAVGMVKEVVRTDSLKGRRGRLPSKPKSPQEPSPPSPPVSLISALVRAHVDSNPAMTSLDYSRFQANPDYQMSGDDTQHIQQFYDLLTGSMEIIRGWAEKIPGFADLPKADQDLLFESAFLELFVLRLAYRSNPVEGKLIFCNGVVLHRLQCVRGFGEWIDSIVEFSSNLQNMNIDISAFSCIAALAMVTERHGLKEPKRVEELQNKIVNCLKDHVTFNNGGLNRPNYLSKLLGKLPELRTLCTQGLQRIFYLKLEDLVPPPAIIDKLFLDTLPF
Method in brief: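 HepG2 / transient MRTU transfection / 24 h compound exposure / RT-PCR + CE fluorescence of reporter mRNA / gain-of-signal vs DMSO.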

[18] = molecular target: Oxysterols receptor LXR-alpha (Homo sapiens) (UniProt Q13133); assay: ATG_LXRa_TRANS: Attagene TRANS-FACTORIAL HepG2 Assay for human Liver X Receptor alpha (LXRa) (AID 2282980); settings: HepG2 Attagene TRANS reporter, LXRa transactivation
Oxysterols receptor LXR-alpha (Homo sapiens), sequence (Q13133 whole entry, looked up, the tested form may be a part): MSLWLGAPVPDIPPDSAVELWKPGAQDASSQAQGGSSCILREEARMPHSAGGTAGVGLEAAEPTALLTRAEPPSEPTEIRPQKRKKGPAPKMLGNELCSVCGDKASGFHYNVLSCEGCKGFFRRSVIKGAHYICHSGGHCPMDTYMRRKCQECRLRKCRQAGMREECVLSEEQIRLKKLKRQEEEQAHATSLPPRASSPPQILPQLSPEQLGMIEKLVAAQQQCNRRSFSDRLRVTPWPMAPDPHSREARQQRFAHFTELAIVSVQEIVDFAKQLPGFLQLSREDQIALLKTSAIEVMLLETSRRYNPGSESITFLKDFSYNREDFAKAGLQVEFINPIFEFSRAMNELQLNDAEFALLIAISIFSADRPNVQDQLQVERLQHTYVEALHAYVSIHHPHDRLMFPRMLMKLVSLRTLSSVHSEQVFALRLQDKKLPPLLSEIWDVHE
Method in brief: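 In this multiplexed TRANS system, compounds act on HepG2 cells carrying GAL4-UAS reporter units and a receptor-GAL4 fusion for 24 h. Induced reporter RNA is amplified, fluorescently labelled and sized by capillary electrophoresis, with DMSO as baseline.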

[19] = molecular target: Oxysterols receptor LXR-beta (Homo sapiens) (UniProt P55055); assay: ATG_LXRb_TRANS: Attagene TRANS-FACTORIAL HepG2 Assay for human Liver X Receptor beta (LXRb) (AID 2282981); settings: HepG2 Attagene TRANS GAL4-LXRb reporter, mRNA
Oxysterols receptor LXR-beta (Homo sapiens), sequence (P55055 whole entry, looked up, the tested form may be a part): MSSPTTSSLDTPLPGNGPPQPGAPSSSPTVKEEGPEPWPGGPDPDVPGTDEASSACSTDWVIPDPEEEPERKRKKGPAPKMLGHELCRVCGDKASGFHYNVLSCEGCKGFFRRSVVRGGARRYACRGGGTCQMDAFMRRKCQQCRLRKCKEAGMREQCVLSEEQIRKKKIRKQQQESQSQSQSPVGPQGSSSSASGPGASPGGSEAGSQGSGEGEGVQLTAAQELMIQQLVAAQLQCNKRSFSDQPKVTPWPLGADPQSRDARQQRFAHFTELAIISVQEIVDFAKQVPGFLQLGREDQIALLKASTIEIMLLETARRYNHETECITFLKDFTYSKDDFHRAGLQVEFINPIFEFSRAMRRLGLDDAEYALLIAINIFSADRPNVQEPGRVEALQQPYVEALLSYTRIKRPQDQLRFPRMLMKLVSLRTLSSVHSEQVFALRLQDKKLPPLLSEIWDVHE
Method in brief: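 Gain-of-signal mRNA reporter endpoint, DMSO as negative control. Transiently transfected HepG2 cells carrying the NR-Gal4 chimera and GAL4-UAS reporter units were treated 24 h; transcripts quantified by RT-PCR and capillary electrophoresis fluorescence.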

With `CCC(C)C(=O)OC` (stereo unspecified) the outcome [1] was “inactive”, the outcome [2] was “inactive” and the outcome [3] was “inactive”. For the same molecule, the outcome [4] was “inactive”, the outcome [5] was “inactive” and the outcome [6] was “inactive”. The outcome [7] was “inactive”, the outcome [8] was “inactive” and the outcome [9] was “inactive”. For the same molecule, the outcome [10] was “inactive” and the outcome [11] was “inactive”.
For `O=S(=O)(O)c1ccc(Nc2nc(Nc3ccc(C=Cc4ccc(Nc5nc(Nc6ccc(S(=O)(=O)O)cc6)nc(N(CCO)CCO)n5)cc4S(=O)(=O)O)c(S(=O)(=O)O)c3)nc(N(CCO)CCO)n2)cc1`, the outcome [1] was “inactive”, the outcome [2] was “inactive” and the outcome [3] was “inactive”. For the same molecule, the outcome [4] was “inactive”, the outcome [5] was “inactive” and the outcome [6] was “inactive”. The outcome [12] was “inactive”, the outcome [13] was “inactive” and the outcome [8] was “inactive”. For the same molecule, the outcome [10] was “inactive”, the outcome [14] was “inactive” and the outcome [11] was “inactive”.
For `Nc1ncnc2nc[nH]c12`, the outcome [1] was “inactive”, the outcome [2] was “inactive” and the outcome [3] was “inactive”. The outcome [4] was “inactive”, the outcome [6] was “inactive” and the outcome [7] was “inactive”. The outcome [12] was “inactive”, the outcome [8] was “inactive” and the outcome [9] was “inactive”. The outcome [15] was “inactive” and the outcome [11] was “inactive”.
For `CCCCc1ccc(Cl)cc1`, the outcome [1] was “inactive”, the outcome [2] was “inactive” and the outcome [3] was “inactive”. For the same molecule, the outcome [4] was “inactive”, the outcome [16] was “inactive” and the outcome [6] was “inactive”. The outcome [9] was “inactive”, the outcome [10] was “inactive” and the outcome [14] was “inactive”. For the same molecule, the outcome [17] was “inactive”.
For `CCCCCCCCCCCC(=O)OCC`, the outcome [1] was “inactive”, the outcome [2] was “inactive” and the outcome [3] was “inactive”. For the same molecule, the outcome [4] was “inactive”, the outcome [16] was “inactive” and the outcome [7] was “inactive”. For the same molecule, the outcome [8] was “inactive”, the outcome [18] was “inactive” and the outcome [19] was “inactive”. The outcome [14] was “inactive” and the outcome [17] was “inactive”.
For `CC/C=C\C/C=C\C/C=C\CCCCCCCC(=O)OC`, the AC50 [1] was 64.9 µM (active), the outcome [2] was “inactive” and the AC50 [3] was 100 µM (active). The outcome [4] was “inactive”, the outcome [6] was “inactive” and the outcome [7] was “inactive”. The outcome [8] was “inactive”, the outcome [9] was “inactive” and the outcome [14] was “inactive”. The outcome [17] was “inactive” and the outcome [11] was “inactive”.
In the case of `CCC1COC(=O)O1` (stereo unspecified), the outcome [1] was “inactive”, the outcome [2] was “inactive” and the outcome [3] was “inactive”. The outcome [4] was “inactive”, the outcome [16] was “inactive” and the outcome [8] was “inactive”. The outcome [9] was “inactive”, the outcome [18] was “inactive” and the outcome [19] was “inactive”. For the same molecule, the outcome [10] was “inactive”, the outcome [14] was “inactive” and the outcome [11] was “inactive”.
With `C=C(C)[C@@H]1CC=C(C)CC1` the outcome [1] was “inactive”, the outcome [2] was “inactive” and the outcome [3] was “inactive”. The outcome [6] was “inactive”, the outcome [7] was “inactive” and the outcome [19] was “inactive”. For the same molecule, the outcome [10] was “inactive” and the outcome [11] was “inactive”.
